Assay results: PubChem BioAssay AID652054 (National Center for Advancing Translational Sciences (NCATS), 2013)
Screen size: about 360,000 compounds; about 9,100 (2.5%) were called active. Inconclusive results (about 4%) are left out. Cut-off read from the data, not from the text of the source: active = max response below about -50%; inconclusive = no clear call, values can overlap the other calls; inactive = above that. For the sample, actives were picked, then their nearest neighbours and some compounds at random.

These compounds were tested against D(3) dopamine receptor (Homo sapiens) (UniProt P35462) (assay: qHTS of D3 Dopamine Receptor Antagonist: qHTS). Conditions: D3R cells, DiscoveRx beta-arrestin luminescence, antagonist mode; hits give low values.
Summary of the method: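 Cells expressing the human receptor were seeded at 1500 cells/well, incubated overnight at 37 degrees C in 5% CO2, then exposed to library compounds with dopamine controls for 90 minutes at 37 degrees C before luminescent detection.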
% is set by controls: 0 for no effect and ±100 for the full control effect.

Sequence of D(3) dopamine receptor (Homo sapiens) (P35462 whole entry, looked up): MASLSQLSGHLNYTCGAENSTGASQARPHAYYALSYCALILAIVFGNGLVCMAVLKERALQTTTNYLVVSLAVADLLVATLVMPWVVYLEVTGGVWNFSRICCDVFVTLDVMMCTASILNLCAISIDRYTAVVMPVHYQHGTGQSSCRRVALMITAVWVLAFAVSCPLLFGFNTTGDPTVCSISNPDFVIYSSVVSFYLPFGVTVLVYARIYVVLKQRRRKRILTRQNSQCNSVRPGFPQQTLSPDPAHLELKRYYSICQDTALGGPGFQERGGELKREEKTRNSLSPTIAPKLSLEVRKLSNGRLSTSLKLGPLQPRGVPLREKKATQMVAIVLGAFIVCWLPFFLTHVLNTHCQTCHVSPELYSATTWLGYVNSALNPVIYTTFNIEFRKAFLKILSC

Max response, negative = inhibition, inactive:
COc1ccccc1N1CCN(/N=C\C(Br)=C\c2ccccc2)CC1 -13.9%
O=C(OCc1cn([C@H]2C[C@H](c3ccccc3)N(C(=O)c3cccs3)C[C@@H]2O)nn1)c1ccccc1 -25.2%
Cn1c(CC(=O)NNC(=O)c2ccccc2F)nc2ccccc21 5.88%
COc1ccc(C(c2nnnn2C2CCCCC2)N2CCN(c3ccccc3F)CC2)cc1 (stereo not given) -13.2%
Cc1cc(Br)ccc1NC(=O)CCCOc1cc(=O)n(C)c2ccccc12 -20.6%
O=C(NCc1ccc2c(c1)OCO2)c1ccc(Cl)s1 -10.3%
C[C@H]1CN([C@@H](C)CO)C(=O)CCCn2cc(nn2)CO[C@@H]1CN(C)S(=O)(=O)c1cccc(C#N)c1 14.4%
COc1ccccc1C(CNC(=O)c1cccc(S(=O)(=O)Nc2ccc(F)cc2)c1)N(C)C (stereo not given) -23.9%
Brc1ccc2nc(-c3ccccc3)c(Cc3ccccc3)n2c1 23.1%
CCc1nc2ccc(C(=O)NCc3ccc(OC)cc3)cn2c1N(CC)Cc1cccc(Br)c1 0%
CCOC(=O)N1CCC(Nc2c(NCCN3CCN(c4cccc(Cl)c4)CC3)c(=O)c2=O)CC1 0.472%
C[C@@H]1CN([C@@H](C)CO)C(=O)c2c(c3ccccc3n2C)-c2ccccc2CO[C@H]1CN(C)C(=O)C1CC1 5.32%
CSc1ccccc1NC(=O)CN(C)CC(=O)Nc1ccc(Cl)cc1[N+](=O)[O-] -10.8%
CC1(C(=O)NCc2ccc3c(c2)OCO3)CCN1C(=O)Cc1cccc2ccccc12 (stereo not given) -2.93%
O=C(NCc1ccccc1Cl)c1csc([C@@H]2O[C@H](CO)[C@@H](O)[C@H]2O)n1 0%
COc1ccc(NC(=O)C2(C)Cc3c(-c4ccc(C(N)=O)cc4)ccnc3O2)cc1 (stereo not given) -3.64%
COC(=O)C[C@H]1C[C@@H]2c3cc(NC(=O)Nc4ccccc4)ccc3O[C@@H]2[C@@H](CO)O1 17.9%
CCOC(=O)[C@H]1Nc2ccc(Cl)cc2[C@@H]2[C@H]1C1CC(c3ccccc31)N2C(=O)OCc1ccccc1 (stereo not given in full) -1.57%
CCC(CC)C(=O)N1CC(=O)Nc2ccc(Br)cc2C1c1ccccc1 (stereo not given) 4.84%
Cc1ccc(C(=O)NCC(=O)NC2CC2)cc1 -5.92%

Max response, negative = inhibition, active:
Oc1ccccc1CN1CCN(C(c2ccccc2)c2ccccc2)CC1 -76.9%
O=C(N/N=C/c1ccc(O)cc1)/C(=C/c1ccc([N+](=O)[O-])cc1)NC(=O)c1ccccc1 -52.3%
O=C1NN(c2ccccc2)C(=O)/C1=C/c1ccc(-c2cccc(C(=O)O)c2)o1 -54.9%
CCOc1ccccc1NC(=O)c1cc(S(=O)(=O)N2CCC3(CC2)OCCO3)ccc1F -83.8%
CCOc1ccc(CN2CCN(Cc3c[nH]c4ccccc34)CC2)cc1 -60%
